Measured values taken from PubChem BioAssay (EPA / NIEHS).
Activity calls are given as the source filed them. The calls were made as follows: active = hit-call score of the fitted dose curve at least 0.9, where 1 is the maximum; inactive = score below 0.9.

Assay: ATG_FoxO_CIS: Attagene CIS-FACTORIAL HepG2 Assay for human Forkhead box O (FoxO) (AID 2282943)
Details: HepG2 Attagene cis-reporter, FoxO element, mRNA; actives raise or lower the signal
Procedure: ATG_CIS is a cell-based, multiplexed-readout assay that uses HepG2, a human liver cell line, with measurements taken at 24 hours after chemical dosing in a 24-well plate.ATG_FoxO_CIS is one of 52 assay component(s) measured or calculated from the ATG_CIS assay. It is designed to make measurements of mRNA induction, a form of inducible reporter, as detected with fluorescence intensity signals by Reverse transcription polymerase chain reaction (RT-PCR) and Capillary electrophoresis technology.Data from the assay component ATG_FoxO_CIS was analyzed into 1 assay endpoint. This assay endpoint, ATG_FoxO_CIS, was analyzed with bidirectional fitting relative to DMSO as the negative control and baseline of activity. Using a type of inducible reporter, measures of mRNA for gain or loss-of-signal activity can be used to understand the reporter gene at the transcription factor-level as they relate to the gene FOXO1 and FOXO3. Furthermore, this assay endpoint can be referred to as a primary readout, because this assay has produced multiple assay endpoints where this one serves a reporter gene function. To generalize the intended target to other relatable targets, this assay endpoint is annotated to the dna binding intended target family, where the subfamily is forkhead box protein.
Human liver HepG2 cells are transiently transfected with multiple reporter transcription units (MRTUs) in 6-well plates using FuGene 6 reagent (Roche; 3 ml FuGene/1 mg DNA). The MRTU constructs are regulated by a cis-regulating element (promoter). […] A major difference between the CIS and TRANS system is that in CIS activities of endogenous TFs are measured, whereas the TRANS assay evaluates changes in activities of exogenous, chimeric NR-Gal4 proteins. […] At the end of 24 hour incubation, total RNA was isolated using TriZol reagent (Invitrogen). The isolated RNA is then reverse-transcribed using oligo(dT) primer and Mo-MLV reverse transcriptase (Invitrogen) with DNAse I (Ambion) treatment for 30 min. The one-tenth of the produced cDNA was amplified by PCR using Taq DNA polymerase (Invitrogen) and two reporter sequence-specific primers. The PCR products were fluorescently labeled by primer extension with 6-arboxyfluorescein (6-FAM) 5'-labeled reporter sequence-specific primer (2 min at 95 C, 20 s at 68 C and 10 min at 72 C) and these products were digested with 5U of HpaI (New England Biolabs) for 2h at 37 C. The fragments were purified using Qiaquick PCR columns (Qiagen), analyzed on an ABI 3130xL genetic analyzer (Applied Biosystems) with peak positions identified by using a set of X-rhodamine (ROX)-labeled MapMarker1000 molecular weight standards (BioVentures). The raw capillary electrophoresis data was processed using Attagraph software (Attagene).
For `c1cc(OCC2CO2)ccc1Cc1ccc(OCC2CO2)cc1` (stereo not given), the outcome was “inactive”. With `SCc1ccco1` the outcome was “inactive”. In the case of `S=c1[nH]c2ccccc2[nH]1`, the outcome is reported as “inactive”. In the case of `c1ccc2c(c1)CCCC2`, the outcome is reported as “inactive”. For `NNc1ccccc1`, the outcome was “inactive”. In the case of `Cc1ncc(C[n+]2csc(CCO)c2C)c(N)n1`, the outcome is reported as “inactive”. With `CC1(C)[C@H](C(=O)O[C@H](C#N)c2cccc(Oc3ccccc3)c2)[C@@H]1C=C(Br)Br` the outcome was “inactive”. In the case of `O=C1C(Cl)=C(Cl)C(=O)C(Cl)=C1Cl`, the outcome is reported as “inactive”. In the case of `CCC(Br)(CC)C(=O)NC(N)=O`, the outcome is reported as “inactive”. With `N#CC(c1ccccc1)c1ccccc1` the outcome was “inactive”. For `CC(=O)c1cc2c(cc1C)C(C)(C)C(C)CC2(C)C` (stereo not given), the outcome was “inactive”. For `ClC1=C(Cl)[C@]2(Cl)[C@@H]3[C@@H](Cl)[C@H](Cl)C[C@@H]3[C@@]1(Cl)C2(Cl)Cl`, the outcome was “inactive”. In the case of `Clc1ccc(-c2ccccc2)cc1`, the outcome is reported as “inactive”. In the case of `CC1OC(C)OC(C)O1` (stereo not given), the outcome is reported as “inactive”. In the case of `CCOC(=O)N(C)N=O`, the outcome is reported as “inactive”. With `CCC(C)(C)O` the outcome was “inactive”. In the case of `CCOC(=O)C1OC1(C)c1ccccc1` (stereo not given), the outcome is reported as “inactive”. With `C=CC(=O)OC` the outcome was “inactive”. In the case of `CC=Cc1ccc2c(c1)OCO2`, the outcome is reported as “inactive”. For `N#CCCCCC#N`, the outcome was “inactive”. In the case of `O=C(O)COc1ccccc1`, the outcome is reported as “inactive”. For `CCc1cccc(C)c1N(C(=O)CCl)[C@@H](C)COC`, the outcome was “inactive”. In the case of `COCC(=O)N(c1c(C)cccc1C)N1CCOC1=O`, the outcome is reported as “inactive”. In the case of `O=C(O)c1cc[c]([Hg][Cl])cc1`, the outcome is reported as “inactive”. In the case of `CCCCOP(=O)(O)OCCCC`, the outcome is reported as “inactive”. With `CC(C)COP(=O)(OCC(C)C)OCC(C)C` the outcome was “inactive”. For `c1ccc(P(c2ccccc2)c2ccccc2)cc1`, the outcome was “inactive”. For `COC(C)(C)CCC[C@H](C)C/C=C/C(C)=C/C(=O)OC(C)C`, the outcome was “inactive”. In the case of `CC(C)(Cl)Cl`, the outcome is reported as “inactive”. In the case of `Cc1cc(C)c(C2=C(OC(=O)CC(C)(C)C)C3(CCCC3)OC2=O)c(C)c1`, the outcome is reported as “inactive”. For `CCCCOC(=O)CCC(=O)OCCCC`, the outcome was “inactive”. In the case of `CCC1CCC(=O)O1` (stereo not given), the outcome is reported as “inactive”. With `O=C(NC(=O)c1c(F)cccc1F)Nc1ccc(Oc2ccc(C(F)(F)F)cc2Cl)cc1F` the outcome was “inactive”. In the case of `CN1C(=O)CCS(=O)(=O)C1c1ccc(Cl)cc1` (stereo not given), the outcome is reported as “inactive”. In the case of `CC(=O)C=Cc1ccccc1`, the AC50 is reported as 100 µM (active). With `CC(C)C#N` the outcome was “inactive”. For `CC(=O)/C=C/c1ccccc1`, the outcome was “inactive”. For `CC(C)C(=O)Cl`, the outcome was “inactive”. In the case of `CCC[N+](=O)[O-]`, the outcome is reported as “inactive”. For `O=S(=O)(c1ccccc1)c1ccccc1`, the outcome was “inactive”.
